# This is a sample that favours compounds with a hit; in the whole collection about 0.78% have one here.
# SARS 3CLpro inh: SARS-CoV 3CLpro protease inhibition | recombinant SARS-CoV 3CLpro, quenched FRET peptide cleavage | inhibition, % at 6 µM | actives 0.14% (n = 290,000) | P0C6X7; in the data active = inhibition above about 12%
# SSB-PriA inh: K. pneumoniae PriA-SSBct interaction inhibition. AID 1272365. AlphaScreen SSBct-PriA binding, biotinylated peptide. actives 0.6% (n = 430,000). inhibition, % at 33 µM; in the data active = inhibition mostly above about 37%, no sharp cut-off; inactive = mostly below about 20%;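 also: plate controls were negative control peptide for no effect and reference peptide for full effect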
# BJeLR lethal: BJeLR cell viability loss; AID 1554; BJeLR (HRASV12) viability, CellTiter-Glo ATP luminescence, 48 h; inhibition, % (concentration not given with the values); actives 0.17% (n = 300,000); in the data active = inhibition above about 50%
# * marks the source's active call; other numbers are inactive results; / = no result given; ! = not active in a repeat.
SMILES,SARS 3CLpro inh,SSB-PriA inh,BJeLR lethal
CCN1CCN(C(=O)NCCn2nc(-c3cccs3)cc2C)C(=O)C1=O,/,-5,/
c1ccc(-c2cc(NCCCn3ccnc3)n3ncc(-c4ccccc4)c3n2)cc1,/,-13,/
CCN(C(=O)c1nccnc1-c1nc2ccccc2s1)c1cccc(C)c1,/,5,/
O=C(NCCC(c1ccccc1)c1ccccc1)C(=O)Nc1ccncc1,/,47*,/
Clc1ccc2ccc3cccnc3c2n1,-1,-8,2
O=C(Nc1nc(-c2ccccn2)cs1)c1ccccn1,/,162*,/
O=C(CSC1CCCC1)N1CCC(Cn2cccn2)CC1,/,0,/
O=C(NCCCn1ccnc1)c1cc2n(n1)CCCO2,/,34*,/
O=[N+]([O-])c1ccccc1/C=C\C=N\N1CCN(c2ccccc2)CC1,8,/,1
CCc1c(C#N)c(SCC(=O)c2cc(C)n(-c3ccccc3)c2C)nc2c1C(=O)CC(C)(C)C2,/,-9,/
O=S(=O)(NCC1CCN(c2ccncc2)CC1)c1ccc2c(c1)OCCO2,/,-9,/
Cc1ccccc1NC(=S)N/N=C/c1ccc(O)cc1O,5,/,5
CN(C)c1ccc(NC(=S)NC23CC4CC(CC(C4)C2)C3)cc1,-5,45*,-12
COc1cccc(-c2ccc(=O)n(CCCC(=O)NCc3ccccc3Cl)n2)c1,/,39*,/
C[C@H]1O[C@@H](O[C@H]2[C@@H](O)C[C@H](O[C@H]3[C@@H](O)C[C@H](O[C@H]4CC[C@@]5(C)[C@H](CC[C@@H]6[C@@H]5C[C@@H](O)[C@]5(C)[C@@H](C7=CC(=O)OC7)CC[C@]65O)C4)O[C@@H]3C)O[C@@H]2C)C[C@H](O)[C@@H]1O,-5,3,102*
O=C(Nc1ccc(S(=O)(=O)N2CCCCC2c2cccnc2)cc1)c1cc2ccccc2oc1=O (stereo unspecified),/,0,/
CNc1nc(-c2c[nH]c3ccccc23)cs1,-3,52*,-6
Cc1ccc(Nc2ccc(NC(=O)Nc3ccc(F)c(Cl)c3)cc2)nn1,/,-12,/
Cc1sc2ncc(C(=O)Nc3nc(-c4ccccn4)cs3)c(=O)n2c1C,/,35,/
Cc1cc(NC(=O)C(=O)NCCC2=CCCCC2)ccc1N1CCCC1=O,/,-25,/
c1coc(-c2nc(-c3ccco3)c(-c3ccco3)nc2-c2ccco2)c1,-1,43*,11
COC(=O)c1ccc(C(=O)NCCn2ccnc2-c2ncccn2)cc1,/,35,/
Cc1cc(-c2nnc(NC(=O)CCCS(=O)(=O)c3ccc(Cl)cc3)o2)nn1C,/,-10,/
CSCCC(=O)Nc1nc(-c2ccccn2)cs1,4,-9,/
COc1cccc(N(C(=O)c2snc(C(N)=O)c2N)C(C(=O)NCC2CCCO2)c2cccs2)c1 (stereo unspecified),-3,3,-10
SMILES,SARS 3CLpro inh,SSB-PriA inh,BJeLR lethal
CC(=NNc1nc2ccccc2[nH]1)c1ccc(N2CCOCC2)cc1,/,54*,/
CCOc1ccc(NC(=O)Cc2ccccc2)c([N+](=O)[O-])c1,7,43*,-10
O=C(NCc1ccco1)C(c1ccncc1)N(C(=O)Cn1nnc2ccccc21)c1ccccc1F (stereo unspecified),5,-5,1
Cc1cccc(CN2CCN(C(=O)Cc3ccccc3)CC2)c1,4,-4,2
CCCn1nc([N+](=O)[O-])c(C(C#N)c2nc3ccccc3s2)c(Cl)c1=O (stereo unspecified),2,55*,20
CC1CN(c2ccc([N+](=O)[O-])c(N3CCCCC3)c2)CCN1 (stereo unspecified),3,2,5
Brc1nc(-c2ccccn2)n[nH]1,/,142*,/
S=C(NN=Cc1ccccn1)N(Cc1ccccn1)Cc1ccccn1,/,96*,/
O=S(=O)(c1ccc(Cl)cc1)N1CCN=C1SCc1cccnc1,0,-12,2
COc1cccc2cc(C(=O)NCC(OC)c3ccsc3)oc12 (stereo unspecified),/,9,/
Nc1nc(-c2ccco2)c(-c2ccco2)s1,-6,-2,-7
Cc1c([N+](=O)[O-])cc(S(=O)(=O)NCCOc2cccc(C(F)(F)F)c2)cc1[N+](=O)[O-],/,39*,/
COc1ccnc(CSC(N)=Nc2ccc(F)cc2)c1,5,46*,3
COc1ccc(-c2cc3c(=O)n(CC(=O)N4CCN(C)CC4)ncn3n2)cc1,-3,101*,-6
COc1ccc(C(O)=C2C(=O)C(=O)N(c3ccccn3)C2c2cccc(Cl)c2)cc1 (stereo unspecified),/,0,/
Cc1onc(-c2ccccc2Cl)c1C(=O)NCCn1ncc2c(=O)n(Cc3ccccc3F)cnc21,/,-9,/
CN1CCN(c2ccc([N+](=O)[O-])c3no[n+]([O-])c23)CC1,-38,/,71*
COc1ccc(C[C@H]2CN3C(=NC[C@@H]3Cc3ccc(O)cc3)N2CCNC(=O)c2ccc(C)c(Br)c2)cc1,0,42*,11
CCOc1ccc(S(=O)(=O)NC(c2cccnc2)C2CCOCC2)cc1F (stereo unspecified),/,-1,/
O=C(NCC1CCN(c2ncccn2)CC1)C1CC=CCC1 (stereo unspecified),/,-2,/
COc1ccc(CNC(=O)NCCn2ccc(-c3ccsc3)n2)cc1,/,-1,/
CN(C)CCCN(C(=O)c1cc(-c2cccs2)nc2ccccc12)c1nc2ccc(F)cc2s1,0,41*,0
